Source: PubChem BioAssay AID1423 (NMMLSC, 2008)
About 750 (0.34%) of roughly 220,000 compounds were called active. Rule as the data show it: active = response below about 60% or above about 140%; inactive = in between. This excerpt belongs to a sample that is enriched for actives.

What follows are compounds tested against Guanine nucleotide-binding protein G(o) subunit alpha (Homo sapiens) (UniProt P09471) (assay: compounds changing RGS8 association with Galphao – biochemical, multiplexed bead flow cytometry, primary screen (AID 1423;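 also: Galphao activated as the GDP aluminium fluoride complex binding bead-coupled RGS8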)). Details: at 10 µM, actives lie on both sides.
Guanine nucleotide-binding protein G(o) subunit alpha (Homo sapiens), sequence (P09471 whole entry, looked up): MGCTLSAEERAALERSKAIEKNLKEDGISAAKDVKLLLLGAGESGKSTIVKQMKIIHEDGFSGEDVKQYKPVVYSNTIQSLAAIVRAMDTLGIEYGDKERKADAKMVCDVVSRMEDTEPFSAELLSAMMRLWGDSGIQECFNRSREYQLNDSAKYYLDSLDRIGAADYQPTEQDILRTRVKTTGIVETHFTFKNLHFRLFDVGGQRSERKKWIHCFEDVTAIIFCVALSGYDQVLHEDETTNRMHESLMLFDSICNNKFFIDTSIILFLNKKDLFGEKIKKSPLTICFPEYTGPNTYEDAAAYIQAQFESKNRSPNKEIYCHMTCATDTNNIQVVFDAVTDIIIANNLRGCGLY

Response (percent of control binding), active:
O=C(CN1CCCCC1)N1c2ccccc2Sc2ccc(C(F)(F)F)cc21 22.7%
CCOC(=O)C1=C(c2ccccc2)N=C2SCC(=O)N2C1c1ccc(O)c(OC)c1 (stereo not drawn) 144% [activator]
C=CCn1c(Cn2nnc3ccccc32)nnc1SCC(=O)N/N=C/c1cc(Br)cc(OC)c1O 5.17%
Cc1cc(C)n(CC(O)CN(c2ccccc2)S(=O)(=O)c2ccc3ccccc3c2)n1 (stereo not drawn) 15%

Response (percent of control binding), inactive:
Cc1cccc(C(=O)NNC(=O)c2cccc([N+](=O)[O-])c2)c1 101%
Cc1c(C(=O)Nc2cccc(-c3nnc4n3CCCCC4)c2)oc2ccccc12 101%
CCOC(=O)CCNC(=O)N1CCCC(C(=O)c2ccccc2SC)C1 (stereo not drawn) 90.6%
COc1cccc(C(=O)NNC(=O)c2ccccc2Br)c1 107%
NS(=O)(=O)c1ccc(CCNC(=O)c2ccc(Cl)cc2[N+](=O)[O-])cc1 102%
Cc1c(NC(=O)C(=O)N/N=C/c2cccs2)c(=O)n(-c2ccccc2)n1C 103%
Cc1ccc(N(CC(O)CN2CCCC2)S(=O)(=O)c2ccccc2)cc1 (stereo not drawn) 97.6%
CCCCCN(C(=O)NC(=O)Nc1cccc(C)c1C)S(C)(=O)=O 102%
CN(C)S(=O)(=O)c1cccc(NC(=O)COC(=O)/C=C/c2cccs2)c1 102%
CC(C)(C)CN1C(=O)C(=O)NC[C@H]1Cc1cccc2ccccc12 96.5%
Cc1nc2cc(NC(=O)NC3CC3)ccc2n1C 103%
CCc1ccc(C(=O)OCC(=O)Nc2cccc(S(=O)(=O)NC3=NCCCCC3)c2)cc1 104%
COc1ccc(NC(=S)NCC2CCN(c3ccc(OC)cc3)C2)cc1 (stereo not drawn) 97.5%
C[C@@H]1NC(=O)c2cc([N+](=O)[O-])cc(F)c2NCCC[C@@H](C(N)=O)NC(=O)[C@H](CC(N)=O)NC1=O 100%
CCCCC(CC(C)O)c1n[nH]c(=S)n1-c1ccccc1 (stereo not drawn) 108%
COC(=O)C1=C(C)NC(=O)/C1=C/c1ccc(CNS(=O)(=O)c2ccc(C)cc2)o1 91%
CCOC(=O)C1=C(C)NC(=O)N(C(C)=O)C1c1ccc(Cl)cc1 (stereo not drawn) 103%
NC(=O)C1(N2CCCCC2)CCN(C2CC(=O)N(Cc3ccc(N4CCCC4=O)cc3)C2=O)CC1 (stereo not drawn) 97.6%
CC(=O)n1cc([C@@H]2C=C(C(=O)N3CCN(Cc4ccc5c(c4)OCO5)CC3)O[C@H](OCc3ccc(CO)cc3)C2)c2ccccc21 102%
COc1ccc(COCC(O)CN2CCC(C(N)=O)CC2)cc1 (stereo not drawn) 104%
COc1ccc(OC)c(-n2c(-c3ccn[nH]3)n[nH]c2=S)c1 98.6%
Cc1ccc(NC(=O)/C(=C/c2ccc([N+](=O)[O-])cc2)NC(=O)c2ccccc2)cc1 106%
COc1cc(CCC(=O)OCC(=O)Nc2cccc(S(N)(=O)=O)c2)cc(OC)c1OC 95.2%
CC(C)(C)C1C/C(=C/c2ccco2)C(=O)/C(=C/c2ccco2)C1 (stereo not drawn) 97.5%
